Source: PubChem BioAssay (NCATS)
Results filed as inconclusive are left out. Where a call stands in place of a potency, no number is given. Unmarked numbers belong to inactive results. Active and inactive are the calls of the source. Calls follow the shape of the dose curve; as a rule, active = well fitted curve in the direction sought with a large enough effect; inconclusive = small, poorly fitted or top-dose-only effect, or another doubt; inactive = no such curve, though single readings can be large; an effect the other way counts as inactive or inconclusive.

Assays:
CRL-7250 = normal cell line; assay: Cytotoxic Profiling of Annotated Libraries Using Quantitative High-Throughput Screening (AID 1296008); conditions: Five cell lines viability, CellTiter-Glo ATP luminescence, 48-72 h; max response: stronger effect = lower value; also: nearly all actives have a fitted effect of over 60% in size; also: potency is read from the fitted curve at half-maximal effect
Summary of the method: (§1)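 Cells exposed to compounds for 48 or 72 hr at 37 degrees Celsius. Viability read as ATP-coupled luminescence with CellTiter-Glo after 10 min at room temperature.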

HaCat = assay: as above; conditions: Five cell lines viability, CellTiter-Glo ATP luminescence, 48-72 h; max response: stronger effect = lower value
Summary of the method: as §1

KB-3-1 = assay: as above; conditions: Five cell lines viability, CellTiter-Glo ATP luminescence, 48-72 h; max response: stronger effect = lower value
Summary of the method: as §1

NIH3T3 = assay: as above; conditions: Five cell lines viability, CellTiter-Glo ATP luminescence, 48-72 h; max response: stronger effect = lower value
Summary of the method: as §1

C33A = assay: Primary qHTS to identify gynecologic anti-cancer compounds using libraries of approved drugs and bioactive compounds (AID 1345084); conditions: Gynecologic cancer cell panel viability, ATPlite luminescence, 48 h; series mostly up to 57.5 µM; also: nearly all actives have a fitted effect of over 55% in size
Summary of the method: (§2)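 Cytotoxicity screen measuring ATP content by luciferase luminescence. Each compound is applied at five concentrations for 48 h at 37 C with 5% CO2.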

CAOV3 = assay: as above; conditions: Gynecologic cancer cell panel viability, ATPlite luminescence, 48 h; series mostly up to 57.5 µM
Summary of the method: as §2

CASKI = assay: as above; conditions: Gynecologic cancer cell panel viability, ATPlite luminescence, 48 h; series mostly up to 57.5 µM
Summary of the method: as §2

Es-2 = assay: as above; conditions: Gynecologic cancer cell panel viability, ATPlite luminescence, 48 h; series mostly up to 57.5 µM
Summary of the method: as §2

HeLa = assay: as above; conditions: Gynecologic cancer cell panel viability, ATPlite luminescence, 48 h; series mostly up to 57.5 µM
Summary of the method: as §2

JEG-3 = assay: as above; conditions: Gynecologic cancer cell panel viability, ATPlite luminescence, 48 h; series mostly up to 57.5 µM
Summary of the method: as §2

OV90 = assay: as above; conditions: Gynecologic cancer cell panel viability, ATPlite luminescence, 48 h; series mostly up to 57.5 µM
Summary of the method: as §2

PA-1 = assay: as above; conditions: Gynecologic cancer cell panel viability, ATPlite luminescence, 48 h; series mostly up to 57.5 µM
Summary of the method: as §2

SKOV3 = assay: as above; conditions: Gynecologic cancer cell panel viability, ATPlite luminescence, 48 h; series mostly up to 57.5 µM
Summary of the method: as §2

Hek293T = assay: as above; conditions: Gynecologic cancer cell panel viability, ATPlite luminescence, 48 h, control line for the selectivity index; series mostly up to 57.5 µM
Summary of the method: as §2

## O=C(NCCO)c1cccc(-c2cc(Nc3ccc(OC(F)(F)F)cc3)ncn2)c1
CRL-7250
  max response: 0.504%
HaCat
  max response: -14.2%
KB-3-1
  max response: -22.2%
NIH3T3
  max response: -22.6%
C33A
  Potency: inactive
CAOV3
  Potency: inactive
CASKI
  Potency: inactive
Es-2
  Potency: inactive
HeLa
  Potency: inactive
JEG-3
  Potency: inactive
OV90
  Potency: inactive
PA-1
  Potency: inactive
SKOV3
  Potency: inactive

## Cc1nc(N2CCN(C(=O)c3ccco3)CC2)c2c3c(sc2n1)CCCC3
CRL-7250
  max response: -5.8%
HaCat
  max response: 1.01%
KB-3-1
  max response: -12.8%
NIH3T3
  max response: 1.1%
C33A
  Potency: inactive
CAOV3
  Potency: inactive
Es-2
  Potency: inactive
HeLa
  Potency: inactive
Hek293T
  Potency: inactive
JEG-3
  Potency: inactive
OV90
  Potency: inactive
PA-1
  Potency: inactive
SKOV3
  Potency: inactive

## OC1(CN2CCC(COc3noc4cccc(O[C@@H]5CCOC5)c34)CC2)CCOCC1
CRL-7250
  max response: -0.0295%
HaCat
  max response: -23.1%
KB-3-1
  max response: 2.03%
NIH3T3
  max response: -22.8%
C33A
  Potency: inactive
CASKI
  Potency: inactive
Es-2
  Potency: inactive
HeLa
  Potency: inactive
Hek293T
  Potency: inactive
JEG-3
  Potency: inactive
OV90
  Potency: inactive
PA-1
  Potency: inactive

## C[C@H]1CO[C@@H]2Cn3cc(C(=O)NCc4ccc(F)cc4F)c(=O)c(O)c3C(=O)N12
CRL-7250
  max response: -9.56%
HaCat
  max response: 1.95%
KB-3-1
  max response: -18.7%
NIH3T3
  max response: 2.62%
C33A
  Potency: inactive
CAOV3
  Potency: inactive
CASKI
  Potency: inactive
Es-2
  Potency: inactive
HeLa
  Potency: inactive
Hek293T
  Potency: inactive
OV90
  Potency: inactive
PA-1
  Potency: inactive
SKOV3
  Potency: inactive

## CCOC(=O)C1=Cc2ccc(C(F)(F)C(F)(F)F)cc2N=C(N)C1
CRL-7250
  max response: -15.9%
HaCat
  max response: -0.757%
KB-3-1
  max response: -20.4%
NIH3T3
  max response: -6.78%
C33A
  Potency: inactive
CAOV3
  Potency: inactive
CASKI
  Potency: inactive
Es-2
  Potency: inactive
HeLa
  Potency: inactive
Hek293T
  Potency: inactive
OV90
  Potency: inactive
PA-1
  Potency: inactive
SKOV3
  Potency: inactive

## CC(C)C[C@H](CO)Nc1nc(S[C@@H](C)c2ccccc2)nc2nc(N)sc12
CRL-7250
  max response: 1.1%
HaCat
  max response: -4.79%
KB-3-1
  outcome: inactive
NIH3T3
  max response: 2.79%
C33A
  Potency: inactive
CAOV3
  Potency: inactive
CASKI
  Potency: inactive
Es-2
  Potency: inactive
HeLa
  Potency: inactive
Hek293T
  Potency: inactive
OV90
  Potency: inactive
PA-1
  Potency: inactive
SKOV3
  Potency: inactive

## COC1CC(=O)C23C(=O)NC(CC(C)C)C2C(C)C(C)=CC3/C=C(\C)CCCC1O (stereo not given)
CRL-7250
  max response: -6.23%
HaCat
  max response: 3.61%
KB-3-1
  max response: 1.14%
NIH3T3
  max response: -14.9%
C33A
  Potency: inactive
CAOV3
  Potency: inactive
CASKI
  Potency: inactive
Es-2
  Potency: inactive
HeLa
  Potency: inactive
Hek293T
  Potency: inactive
JEG-3
  Potency: inactive
OV90
  Potency: inactive
PA-1
  Potency: inactive
SKOV3
  Potency: inactive

## Fc1ccc(-c2nc(-c3ccccc3F)[nH]c2-c2ccncc2)cc1
CRL-7250
  max response: 3.37%
HaCat
  max response: 4.02%
KB-3-1
  outcome: inactive
NIH3T3
  max response: 4.47%
C33A
  Potency: inactive
CAOV3
  Potency: inactive
CASKI
  Potency: inactive
Es-2
  Potency: inactive
HeLa
  Potency: inactive
Hek293T
  Potency: inactive
JEG-3
  Potency: inactive
PA-1
  Potency: inactive
SKOV3
  Potency: inactive

## COc1ccc(N2CCN(C(=O)c3cc4c(s3)-c3ccccc3S(=O)(=O)C4)CC2)cc1
CRL-7250
  max response: 4.26%
HaCat
  max response: 2.45%
KB-3-1
  max response: -19.5%
NIH3T3
  max response: -22%
C33A
  Potency: inactive
CAOV3
  Potency: inactive
CASKI
  Potency: inactive
Es-2
  Potency: inactive
HeLa
  Potency: inactive
JEG-3
  Potency: inactive
OV90
  Potency: inactive
PA-1
  Potency: inactive
SKOV3
  Potency: inactive

## C=CC(C)(O)CC/C=C(\C)C(=O)OC1C(O)C(CO)OC(OC(=O)C23CCC(C)(C)CC2C2=CCC4C5(C)CCC(OC6OC(COC7OCC(OC(C)=O)C(O)C7OC7OC(COC(C)=O)C(O)C(O)C7OC(C)=O)C(O)C(O)C6OC6OCC(O)C(O)C6O)C(C)(C)C5CCC4(C)C2(C)C(O)C3O)C1OC1OCC(OC2OCC(O)C(OC3OCC(O)C(O)C3O)C2O)C(O)C1O (stereo not given)
CRL-7250
  Potency: 891 nM (active)
HaCat
  max response: -18.3%
KB-3-1
  max response: -19.5%
NIH3T3
  max response: -5.37%
C33A
  activity change, negative = cytotoxicity: -0.479% [at 6.55 µM]
CAOV3
  activity change, negative = cytotoxicity: -0.149% [at 6.55 µM]
CASKI
  activity change, negative = cytotoxicity: -8.72% [at 6.55 µM]
Es-2
  activity change, negative = cytotoxicity: -2.99% [at 6.55 µM]
HeLa
  activity change, negative = cytotoxicity: -14% [at 6.55 µM]
Hek293T
  activity change, negative = cytotoxicity: -1.14% [at 6.55 µM]
JEG-3
  activity change, negative = cytotoxicity: -2.85% [at 6.55 µM]
SKOV3
  activity change, negative = cytotoxicity: 0.6% [at 6.55 µM]

## O=S(=O)(NCc1ccccn1)c1ccc(Br)c2ccccc12
CRL-7250
  max response: -0.212%
HaCat
  max response: 1.53%
KB-3-1
  max response: 0.961%
NIH3T3
  max response: -0.344%
C33A
  Potency: inactive
CAOV3
  Potency: inactive
CASKI
  Potency: inactive
Es-2
  Potency: inactive
HeLa
  Potency: inactive
Hek293T
  Potency: inactive
JEG-3
  Potency: inactive
OV90
  Potency: inactive
PA-1
  Potency: inactive
SKOV3
  Potency: inactive

## COc1c2c(c(C)c3c1C(=O)OC3)O[C@@]1(C)C[C@@H](OC(C)=O)[C@]34O[C@](OC)(CC[C@]3(C)[C@H]1C2)OC4(C)C
CRL-7250
  max response: -3.21%
HaCat
  max response: -9.22%
KB-3-1
  max response: 1.98%
NIH3T3
  max response: 4.28%
C33A
  Potency: inactive
CAOV3
  Potency: inactive
CASKI
  Potency: inactive
Es-2
  Potency: inactive
HeLa
  Potency: inactive
Hek293T
  Potency: inactive
JEG-3
  Potency: inactive
OV90
  Potency: inactive
PA-1
  Potency: inactive
SKOV3
  Potency: inactive

## C[C@@H]1O[C@@H](O[C@H]2CC[C@@]3(C)C(CC[C@]4(C)C3CC=C3[C@@H]5CC(C)(C)CC[C@]5(C(=O)O[C@@H]5O[C@H](CO)[C@@H](O)[C@H](O)[C@H]5O)CC[C@]34C)[C@]2(C)CO)[C@H](O)[C@H](O[C@@H]2O[C@H](CO)[C@@H](O)[C@H](O)[C@H]2O)[C@H]1O (stereo not given in full)
CRL-7250
  max response: 1.26%
HaCat
  max response: -8.27%
KB-3-1
  outcome: inactive
NIH3T3
  max response: -2.37%
C33A
  activity change, negative = cytotoxicity: -20.9% [at 11.6 µM]
CAOV3
  activity change, negative = cytotoxicity: -0.291% [at 11.6 µM]
CASKI
  activity change, negative = cytotoxicity: -6.26% [at 11.6 µM]
Es-2
  activity change, negative = cytotoxicity: -0.79% [at 11.6 µM]
HeLa
  activity change, negative = cytotoxicity: -1.56% [at 11.6 µM]
Hek293T
  activity change, negative = cytotoxicity: -6.15% [at 11.6 µM]
JEG-3
  activity change, negative = cytotoxicity: -9.27% [at 11.6 µM]
OV90
  activity change, negative = cytotoxicity: -0.517% [at 11.6 µM]
SKOV3
  activity change, negative = cytotoxicity: 8.14% [at 11.6 µM]
